From PubChem BioAssay AID488969 (Vanderbilt High Throughput Screening Facility, 2010) come the findings set out here.

Over roughly 110,000 compounds, “z-score” has its median near -0.1; the highest 2% begin near 2. The sample holds the highest values, similar compounds and a random draw of the others, so the mix is not that of the screen. Activity calls are given as the source filed them.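 The calls were made as follows: active = z-score in the third read window above 3 or below -3; inactive = the rest.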

Chain of Metabotropic glutamate receptor 8 (Rattus norvegicus) (P70579 whole entry, looked up): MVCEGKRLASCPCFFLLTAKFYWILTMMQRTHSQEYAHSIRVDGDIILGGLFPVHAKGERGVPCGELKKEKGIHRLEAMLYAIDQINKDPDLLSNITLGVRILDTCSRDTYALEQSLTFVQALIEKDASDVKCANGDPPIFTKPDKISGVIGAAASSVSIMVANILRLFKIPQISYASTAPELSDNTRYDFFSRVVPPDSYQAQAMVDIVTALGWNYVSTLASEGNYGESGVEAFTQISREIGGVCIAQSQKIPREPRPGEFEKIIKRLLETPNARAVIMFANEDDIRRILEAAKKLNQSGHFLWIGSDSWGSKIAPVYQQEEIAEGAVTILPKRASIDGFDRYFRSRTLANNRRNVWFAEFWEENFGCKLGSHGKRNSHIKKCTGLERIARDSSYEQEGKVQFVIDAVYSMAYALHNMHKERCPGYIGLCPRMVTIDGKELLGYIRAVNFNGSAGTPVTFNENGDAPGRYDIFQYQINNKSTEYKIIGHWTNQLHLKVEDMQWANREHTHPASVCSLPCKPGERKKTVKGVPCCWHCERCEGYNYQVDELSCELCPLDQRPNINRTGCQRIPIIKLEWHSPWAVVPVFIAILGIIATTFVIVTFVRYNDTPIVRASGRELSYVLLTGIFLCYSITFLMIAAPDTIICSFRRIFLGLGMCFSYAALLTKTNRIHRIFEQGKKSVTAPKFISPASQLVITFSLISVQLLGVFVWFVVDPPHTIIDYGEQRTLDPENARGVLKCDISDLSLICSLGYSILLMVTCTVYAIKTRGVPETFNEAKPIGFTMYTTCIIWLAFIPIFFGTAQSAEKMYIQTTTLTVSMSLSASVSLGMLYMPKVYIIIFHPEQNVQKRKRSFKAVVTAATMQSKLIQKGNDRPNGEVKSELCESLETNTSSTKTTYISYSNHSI

The assay concerns the target Metabotropic glutamate receptor 8 (Rattus norvegicus) (UniProt P70579). Nature of the assay: rat mGluR8 modulators via GIRK flux, primary screen, cell-based, thallium flux, HTS (AID 488969). Particulars: HEK293 rat mGluR8, GIRK (G protein-gated inwardly rectifying potassium channel) thallium flux, FluoZin2; at 10 µM; stronger effect = higher value; submaximal glutamate (EC20) added with thallium.
Molecule `O=c1cc(N2CCc3ccccc32)[nH]c(=O)n1-c1ccc(Br)cc1` gave a z-score of -0.058.
In the case of `Cc1noc(NS(=O)(=O)c2ccc(NC(=O)CS(=O)(=O)c3ccccc3)cc2)c1C` it was 0.155; in that of `Cc1onc(-c2c(F)cccc2Cl)c1C(=O)Nc1cccc2nsnc12`, 2.67.
To `CC1=NN2C(=N)/C(=C\c3ccc(SCc4ccccc4)o3)C(=O)N=C2S1` belongs -0.21.
In the case of `CCS(=O)CCSC(=N)N` (configuration not stated) it was -0.0992; in that of `COc1cc(OC)c(NC(=O)CCNC(=O)Cn2cnc3ccccc3c2=O)cc1Cl`, 2.94; in that of `CCOC(=O)N1CCC(N2C(=O)c3ccc(C(=O)NCc4ccco4)cc3C2=O)CC1`, -0.36.
With `CC(C)Cc1nc2oc3c(NCCCN4CCOCC4)ncnc3c2c2c1CCC2`, the z-score is 0.0144.
`CCCCC(=O)Nc1ccc(C(=O)Nc2cccnc2)cc1` yielded a z-score of 0.0123.
Turning to `O=[N+]([O-])c1ccc(-c2nnc(CSc3nc(-c4ccccc4)nc4ccc(F)cc34)o2)cc1`, the z-score is 0.0904.
To `Cc1ccc(OCC(=O)Nc2sc3c(c2C#N)CCC3)cc1C` belongs -0.0369; to `CN(C1CCCCC1)S(=O)(=O)c1ccc(NC(=S)NC(=O)c2cccs2)cc1`, 2.93; to `COc1ccc(/C(O)=C/C(=O)C(=O)NNC(=O)C(O)(c2ccccc2)c2ccccc2)cc1`, -0.343.
To `COc1ccc(NC2=Nc3cccc4cccc2c34)cc1` belongs -0.54.
In the case of `C/C(=N\Nc1cc(-c2ccccc2)nc(-c2ccc(Br)cc2)n1)c1cccc(N)c1` it was -0.0597.
As to `COc1ccccc1N(CC(=O)Nc1ccccc1C(=O)NC(C)C)S(C)(=O)=O`, the z-score is -0.955.
Regarding `CN1C2C=C3C(C#N)=C(N)C(C#N)(C#N)[C@@H](c4cccs4)C3C1CC2` (some centres not stated), the z-score came out at 2.54.
To `CCc1nc(Nc2ccc(OC)c(OC)c2)c2nnn(Cc3ccccc3Cl)c2n1` belongs 0.049.
Turning to `COc1ccc(C(=O)NC(=S)N2CCCCC2)cc1`, the z-score was 3.44 (active).
To `C=CCNC(=O)c1cc(Cl)ccc1Cl` belongs 0.018.
To `O=C(NCc1ccco1)c1cnn2c(C(F)(F)F)cc(-c3ccccc3)nc12` belongs -0.67; to `Cc1ccc(N2C(=O)C(Cl)=C(N3CCOCC3)C2=O)cc1Cl`, -0.0801.
For `O=C(O)CC(=O)Nc1cc(Cl)ccc1O`, the z-score was determined as 0.845.
To `Cc1scc(C(=O)N/N=C/c2ccco2)c1C` belongs -0.0599; to `CC(C)CC(=O)Nc1cccc2c1C(=O)N(c1ccccc1)C2=O`, -3.2 (active).
In the case of `COc1ccccc1CCNCc1ccc(OC)c(OCc2ccccc2)c1` it was 0.696; in that of `CCCC(=O)Nc1cc(C)c(NC(=O)C23CC4CC(CC(C4)C2)C3)cn1`, 0.0448.
Consider `COCCNC(=O)Cn1ncc2ccsc2c1=O`, for which the z-score is 2.25.
In the case of `Cc1cc(C)c(NC(=O)C2CCCCN2C)c(C)c1` (configuration not stated) it was -0.0533.
`O=C(NC1CCCCC1)C(c1ccc2ncccc2c1)N(Cc1ccc2c(c1)OCO2)C(=O)c1cccs1` (configuration not stated) yielded a z-score of 0.00177.
`CC1(C)Cc2nc(NCCCO)c(C#N)cc2CO1` registered a z-score of 2.93.
In the case of `Cc1ccc(S(=O)(=O)CC(=O)Nc2nc(-c3ccccc3)cs2)cc1` it was 1.27.
To `O=[N+]([O-])c1ccc2c(c1)C(N1CCOCC1)/C(=C/COc1ccc3ccccc3c1Br)O2` (configuration not stated) belongs -0.0823; to `Cc1ccc(OCc2nn3c(-c4ccco4)nnc3s2)cc1`, -1.14; to `COc1cc(NC(=O)CSCC(=O)Nc2cccc(C(F)(F)F)c2)c(Cl)cc1Cl`, -0.193.
In the case of `Cn1c(N)c(C(=O)c2ccccc2)c(=O)n(C)c1=O` it was -0.397.
The molecule `O=C(NC1CCCc2ccccc21)c1cccc(S(=O)(=O)N2CCN(c3ccccc3)CC2)c1` (configuration not stated) yielded a z-score of 2.28.
For `COC(=O)CSc1nc(N)c(C#N)c(-c2ccco2)c1C#N`, the z-score is -0.328.
Molecule `COc1ccc(-c2nc3c(c(=O)c4ccccc4n3C)c(=O)n2Cc2ccccc2)cc1` registered a z-score of -0.433.
The molecule `O=C(Nc1ccc2oc(-c3ccccc3)nc2c1)C1CCCO1` (configuration not stated) registered a z-score of -0.123.
To `CC1CCN(c2nc3c(c(=O)[nH]c(=O)n3C)n2CCSc2nc3ccccc3o2)CC1` belongs 0.0449.
Molecule `Cc1noc(C)c1S(=O)(=O)N1CCC(Cc2ccccc2)CC1` came in with a z-score of 2.68.
In the case of `O=C(NCC1CCCO1)c1ccc2c(=O)n(CC3CCCO3)c(=S)[nH]c2c1` (configuration not stated), the z-score was 0.352.
In the case of `Cc1onc(-c2ccccc2Cl)c1C(=O)NC1CCS(=O)(=O)C1` (configuration not stated) it was -0.0472.
In turn, `OCCN(Cc1ccccc1)Cc1ccc(C(F)(F)F)cc1` displayed a z-score of -0.0102.
Molecule `O=C(CC1Nc2ccccc2NC1=O)NCCCN1CCCCCC1` (configuration not stated) came in with a z-score of 2.07.
In the case of `CCOC(=O)C1=C(C)NC(=O)NC1c1cccc(O)c1` (configuration not stated) it was -0.126; in that of `O=C1CCN(C(=O)Nc2cccc(Cl)c2)N1`, -0.0566.
On to `CCc1ccc(Nc2nnc(SCC(=O)Nc3cccc(S(=O)(=O)NC4=NCCCCC4)c3)s2)cc1`, for which the z-score is -0.205.
To `Clc1ccc2c(c1)-c1nnc(Br)n1-c1ccccc1S2` belongs -4.38 (active); to `Cc1cc(C)c2c(c1)-c1c(ssc1=S)C(C)(C)N2C(=O)CN1C(=O)c2ccccc2C1=O`, 0.383.
To `CCOC(=O)c1c(C)[nH]c(C2=NNC(=Nc3ccccc3OC)SC2)c1C` belongs -0.32; to `CN1CCN(Cc2cc(=O)oc3cc4c(cc23)CCC4)CC1`, 0.745.
In the case of `Cc1ccc(N=C2NC(=O)CS2)cc1` it was 2.26; in that of `Oc1ccccc1CNc1ccc(Br)cn1`, 5.86 (active); in that of `CC1CC1C(=O)OCC(=O)Nc1ccc(N=Nc2ccccc2)cc1` (configuration not stated), 0.616.
The molecule `CC(NC(=O)COc1ccccc1)C1COc2ccccc2O1` (configuration not stated) returned a z-score of -0.67.
To `COc1ccc(OC)c(CN(CCCN2CCOCC2)S(=O)(=O)c2ccc(NC(C)=O)cc2)c1` belongs -0.129.
To `COC(=O)c1ccc2c(=O)n(Cc3ccco3)c(SCC(=O)Nc3ccc(C)c(Cl)c3)nc2c1` belongs 0.24; to `S=C1Nc2ccccc2Sc2ccc(Cl)cc21`, 4.1 (active).
To `Cc1c(NC(=O)C2C3C=CC(C3)C2C(=O)O)c(=O)n(-c2ccccc2)n1C` (configuration not stated) belongs 0.15; to `CCCn1c(CCNC(=O)c2cccs2)nc2ccccc21`, -0.594.
`CCOC(=O)C1=C(C)NC(=O)NC1c1ccc(OC)c(CN2CCOCC2)c1` (configuration not stated) showed a z-score of 0.00374.
In the case of `O=C(NC(=S)Nc1c(Cl)ccc2nsnc12)c1ccco1` it was -0.429; in that of `O=C(Nc1ccc(Cl)cc1)N1CCCN(Cc2ccccc2F)C1`, -0.218; in that of `O=C(Nc1nc2c(Cl)cccc2s1)c1ccc(Br)o1`, 0.452.
In the case of `COc1cc(C)nc(N(C)S(=O)(=O)c2ccccc2Cl)n1` it was -0.0755; in that of `CC(C)=C1C2CCC1C1C(=O)N(c3nc(-c4ccc(C(C)C)cc4)c(C)s3)C(=O)C21` (configuration not stated), -0.0235.
In the case of `O=C(COC(=O)c1cn(-c2ccccc2)nc1-c1ccc(F)cc1)Nc1ncc(Cl)cc1Cl` it was 0.0446; in that of `CC1=C(C(=O)N2CCCCC2)C(c2cccs2)C2=C(CCCC2=O)N1` (configuration not stated), 0.187; in that of `Cc1ccc2nc(SCC(=O)N3CCOCC3)[nH]c2c1`, 0.844.
With `Cc1ccc(C2N(c3ccc(F)cc3)C(=O)C3CCCN32)cc1` (configuration not stated), the z-score was 0.214.
